Article PMC11062922 (Nature Chemical Biology, 2023)

System: PIK3C3
Design: species or system human, MV4-11 + K-562 + COLO205 + SK-N-BE2 + OVCAR-8
Conditions: read-out: apparent Kd; compound concentrations:100 nM and 1000 nM (sheet 'Samples'); n = 1

Row | Structure (SMILES) | potency estimated from few doses
1 | Cc1nn2c(=O)cc(N3CCOCC3)nc2n1Cc1cccc(Cl)c1Cl [GSK2342769A] | 0.0081 µM
2 | O=c1cc(N2CCOCC2)nc2n(Cc3cccc(Cl)c3)ccn12 [GSK2296823A] | 0.667 µM
3 | O=c1cc(N2CCOCC2)nc2n(Cc3ccc(F)c(Cl)c3)ccn12 [GSK2297099A] | 0.912 µM

System: PIK3CB
Design: species or system human, MV4-11 + K-562 + COLO205 + SK-N-BE2 + OVCAR-8
Conditions: read-out: apparent Kd; compound concentrations:100 nM and 1000 nM (sheet 'Samples'); n = 1

Row | Structure (SMILES) | potency estimated from few doses
4 | C[C@H]1CC[C@@H](C(=O)Nc2ccccc2)CN1c1cc(-c2ccc3c(N)n[nH]c3c2)nc(N)n1 [GSK2283293_KCGS] | 1.13 µM
5 | O=C(O)C(F)(F)F.[2H]C([2H])(c1cccc(C(F)(F)F)c1C)n1c(SC)nn2c(=O)cc(N3CCOCC3)nc12 [GSK2363608B] | 0.00869 µM
6 | Cc1c(Cn2c(C)nn3c(=O)cc(N4CCO[C@H](C)C4)nc23)cccc1C(F)(F)F [GSK2373690A] | 0.0061 µM
7 | O=c1cc(N2CCOCC2)nc2n(Cc3cccc(Cl)c3)ccn12 [GSK2296823A] | 0.0305 µM

System: PIK3CD
Design: species or system human, MV4-11 + K-562 + COLO205 + SK-N-BE2 + OVCAR-8
Conditions: read-out: apparent Kd; compound concentrations: 100 nM and 1000 nM (sheet 'Samples'), CATDS: 1; n = 1

Row | Structure (SMILES) | potency estimated from few doses
8 | CC(C)N1CCN(Cc2cnc(-c3cc(-c4cccc5[nH]ccc45)cc4[nH]ncc34)o2)CC1 [GSK2269557] | 0.00145 µM
9 | CCCCCc1nc2c(N)ncnc2n1CCCCC [SKF-97255] | 0.152 µM
10 | COc1ccc(Nc2nccc(N3CCC(NC(=O)c4cccc(NC(C)=O)c4)C3)n2)cc1 (centres unmarked) [GSK1379732A] | 0.141 µM

Same assay, conditions: read-out: apparent Kd; compound concentrations:100 nM and 1000 nM (sheet 'Samples'); n = 1

Row | Structure (SMILES) | potency estimated from few doses
11 | Cc1nn2c(=O)cc(N3CCOCC3)nc2n1Cc1cccc(Cl)c1Cl [GSK2342769A] | 0.0876 µM
12 | C[C@H]1CC[C@@H](C(=O)Nc2ccccc2)CN1c1cc(-c2ccc3c(N)n[nH]c3c2)nc(N)n1 [GSK2283293_KCGS] | 0.168 µM
13 | O=C(O)C(F)(F)F.[2H]C([2H])(c1cccc(C(F)(F)F)c1C)n1c(SC)nn2c(=O)cc(N3CCOCC3)nc12 [GSK2363608B] | 0.146 µM
14 | CN(C1=C(c2ccccc2)C(=O)NC1=O)c1ccccc1 [SB-334860] | 0.175 µM
15 | O=C(NCCNc1ccnc(NCc2ccc(F)cc2)n1)c1cc2ccccc2s1 [GSK1379944A] | 0.2 µM
16 | Cc1cccc(-c2nc(Nc3ccc4c(cnn4C)c3)c3ccccc3n2)n1 [GW876731X] | 0.158 µM
17 | O=c1cc(N2CCOCC2)nc2n(Cc3ccc(F)c(Cl)c3)ccn12 [GSK2297099A] | 0.15 µM
